From PubChem BioAssay
An excerpt weighted towards active compounds, which were near 5.7% of everything screened.
DAX1 inh-1 = inhibitors of human orphan nuclear receptor DAX1 (NR0B1); P51843; HEK293 Gal4-DAX1 luciferase reporter, luminescence; inhibition, % at 6.75 µM; 0.99% of 340,000 active; AID 504766;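 active = inhibition above the mean over all tested compounds plus 3 SD, cut at about 4.2% in these data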;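 also: inhibition shows as a rise in luminescence from relieved DAX1 repression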
Target sequence (P51843 207-470 limits assumed): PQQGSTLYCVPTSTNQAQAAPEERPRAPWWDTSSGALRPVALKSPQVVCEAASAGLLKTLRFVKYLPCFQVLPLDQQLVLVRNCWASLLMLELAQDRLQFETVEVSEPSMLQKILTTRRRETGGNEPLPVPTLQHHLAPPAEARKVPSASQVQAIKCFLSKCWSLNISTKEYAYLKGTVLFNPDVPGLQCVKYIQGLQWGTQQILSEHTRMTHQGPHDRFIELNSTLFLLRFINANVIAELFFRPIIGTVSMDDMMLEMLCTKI
hcDAF-12 act = H. contortus DAF-12 activation, primary screen. 1.4% of 370,000 active. activation, % at 6.8 µM. HEK293 hcDAF-12 lit1-tk-luc reporter, luminescence; 0% DMSO, 100% Δ7-dafachronic acid;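 active = activation above the mean of all tested compounds plus 3 SD, cut at about 5.5% in these data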
AHR activator = human AHR activation | AID 2796 | activation, % at 5 µM | AHR-responsive luciferase reporter cells, luminescence | 2.5% of 320,000 active; in the data active = activation above about 47%
DAX1 inh-2 = DAX1 (NR0B1) inhibition, primary screen; HEK293T StAR-luciferase reporter, SF-1/DAX-1 repression relief; inhibition, % at 6.8 µM; 1.1% of 370,000 active;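 active = inhibition above the mean over all tested compounds plus 3 SD, cut at about 3.6% in these data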;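 also: higher inhibition means more luminescence from relief of DAX-1 repression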
ssDAF-12 act = activators of S. stercoralis DAF-12 nuclear receptor; activation, % at 6.8 µM; HEK293 ssDAF-12/GRIP1 lit1-tk-luc reporter, luminescence; % of 3 µM dafachronic acid response; 1% of 370,000 active; AID 652126;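 active = activation above the mean over all tested compounds plus 3 SD, cut at about 0.9% in these data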
hgDAF12 agonist = activates the H. glycines DAF-12 receptor ligand-binding domain. HEK293 GAL4-hgDAF12 UAS-luciferase reporter, agonist luminescence; normalized to butyrate control. activation, % at 6.8 µM. 1.8% of 370,000 active. AID 687014;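 active = activation above a cutoff set at the mean of all screened compounds plus 3 SD, cut at about 10% in these data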
Numbers stand for hits; 0 = inactive; - = no result given.

SMILES | DAX1 inh-1 | hcDAF-12 act | AHR activator | DAX1 inh-2 | ssDAF-12 act | hgDAF12 agonist
CN(C)c1ccc(C(C(=O)NCC2CCCO2)N(Cc2ccccc2)C(=O)c2snc(C(N)=O)c2N)cc1 (configuration not stated) | 0 | 0 | 0 | 0 | 0 | 0
Cc1c(CN(C)Cc2cn(C)nc2-c2ccccc2F)[nH]c2ccccc12 | 0 | 0 | 48.0 | 0 | 0 | 0
CCOc1ccc(NC(=O)Nc2ccc(Cc3ccncc3)cc2)cc1 | 0 | 0 | 0 | 0 | 0 | 0
CCOc1cc(CNc2ccc3cn[nH]c3c2)ccc1OC | 0 | 0 | 53.3 | 0 | 0 | 0
Cc1ccccc1N(C)C(=O)c1coc(=O)c2ccccc12 | 0 | 0 | 0 | 0 | 0 | 0
COc1ccc(-n2nnnc2SCC(=O)Nc2ccccc2N2CCOCC2)cc1OC | 4.3 | 0 | 0 | 0 | 0 | 0
O=C(Nc1ccc(F)c(Cl)c1)C1CC(=O)N(Cc2ccccc2)C1 (configuration not stated) | 0 | 0 | 0 | 0 | 0 | 0
CCOc1ccccc1-n1nnnc1SCC(=O)Nc1cc2oc3ccccc3c2cc1OC | 0 | 0 | 0 | 0 | 0 | 0
COc1ccc(C(=O)NCC(=O)OCC(=O)NCCC2=CCCCC2)cc1 | 0 | 0 | 0 | 0 | 0 | 0
CCN1CCN(C(=S)c2ccc(O)cc2)CC1 | 7.5 | 0 | 0 | 0 | 0 | 0
CC(=O)Nc1ccc(NC(=O)CSc2nc3c([nH]c4ccccc43)c(=O)n2-c2ccccc2F)cc1 | 0 | 0 | 58 | 0 | 0 | 0
Cc1c(NC(=O)C(C)OC(=O)c2cc(-c3cccc4ccccc34)nc3ccccc23)c(=O)n(-c2ccccc2)n1C (configuration not stated) | 0 | 0 | 0 | 0 | 0 | 10.9
COc1ccccc1C(=O)N=c1sc2c(C)ccc(OC)c2n1C | 0 | 0 | 62.4 | 0 | 0 | 0
C/C(=N/NC(=O)c1ccccn1)c1ccc(O)cc1 | 4.6 | 0 | 0 | 5.1 | 0 | 12.6
CCOC(=O)Cc1c(C)nc2c(-c3ccc(Cl)cc3)c(C)[nH]n2c1=O | 0 | 0 | 0 | 0 | 0 | 0
O=C(Cc1ccccc1)Nc1ccc(C(=O)O)cc1 | 0 | 0 | 0 | 0 | 0 | 0
Brc1ccccc1-c1nc(-c2ccccc2)no1 | - | - | 50 | - | - | -
CCOC(=O)c1[nH]c2ccccc2c1NC(=O)COC | 0 | 0 | 0 | 0 | 0 | 0
O=[N+]([O-])c1cccc(-c2ccc(/C=N/NC(=S)Nc3ccccc3)o2)c1 | 0 | 0 | 64.8 | 0 | 0 | 0
Cc1ccc(-n2c(SCC(=O)Nc3cc(C)on3)nc3c([nH]c4ccccc43)c2=O)cc1 | 0 | 0 | 0 | 0 | 0 | 0
S=C(N/N=C/c1cccc2ccccc12)Nc1cccc(Cl)c1 | 0 | 0 | 48 | 0 | 0 | 0
CN(C)CCCN(C(=O)C1COc2ccccc2O1)c1nc2ccc(F)cc2s1 (configuration not stated) | 0 | 0 | 0 | 0 | 0 | 0
CCCC(C)c1nnc(NC(=O)COc2ccc3c(c2)OCO3)s1 (configuration not stated) | 0 | 0 | 53 | 0 | 0 | 0
CCc1nc2c(sc3nc4c(cc32)COC(C)(C)C4)c(=O)n1Cc1ccco1 | 0 | 0 | 53.0 | 0 | 0 | 0
Cc1ccnc(NC(=O)c2cc3ccccc3o2)c1 | 0 | 0 | 0 | 0 | 0 | 0
SMILES | DAX1 inh-1 | hcDAF-12 act | AHR activator | DAX1 inh-2 | ssDAF-12 act | hgDAF12 agonist
COc1ccc(N(C)S(=O)(=O)c2ccc(Cl)c(C(=O)NCCc3ccc(Cl)cc3)c2)cc1 | 0 | 0 | 0 | 0 | 0 | 0
COc1ccc(C(=O)N[C@H](C(=O)NCCCSc2ccccc2)C(C)C)cc1 | 7.8 | 0 | 0 | 0 | 0 | 0
COC(=O)CCN(C1CCCCC1)S(=O)(=O)c1ccc(S(=O)(=O)N2CCCCC2)cc1 | 0 | 5.8 | 0 | 0 | 0 | 0
Cn1c(SCC(=O)Nc2ccc(NC(=O)c3ccccc3F)cc2)nnc1-c1ccncc1 | 0 | - | 0 | - | - | -
C/C(=N\NC(=O)C(O)c1ccccc1)c1ccc(Cl)cc1 (configuration not stated) | 0 | 0 | 0 | 0 | 1.4 | 0
COc1cccc(S(=O)(=O)N(C)C[C@@H]2Oc3ncc(Br)cc3C(=O)N([C@H](C)CO)C[C@@H]2C)c1 | - | 0 | - | 0 | 1.2 | 0
CC(C)CCNC(=O)C(=O)Nc1ccccc1 | 0 | 0 | 0 | 0 | 0 | 13.4
O=C(O)c1ccnc(C(=O)O)c1 | 4.5 | 0 | 0 | 0 | 0 | 0
Cn1cc(C(=O)N2CCN(c3ccccn3)CC2)c(=O)c2cc(S(=O)(=O)N3CCOCC3)ccc21 | 0 | 0 | 0 | 0 | 0 | 0
COc1cc(C(=O)Nc2nc3ccccc3[nH]2)cc(OC)c1OC | 0 | 0 | 0 | 0 | 0 | 0
Nc1cccnc1Sc1ccc([N+](=O)[O-])cn1 | 0 | 0 | - | 0 | 0 | 0
Cc1ccc(NC(=O)CN(C)C(=O)COC(=O)CNS(=O)(=O)c2ccc(Br)cc2Cl)cc1 | 0 | 0 | 0 | 0 | 0 | 0
Cc1cccn2c(=O)c3cc(C(=O)NC(C)c4ccccc4)c(=N)n(CCCn4ccnc4)c3nc12 (configuration not stated) | 0 | 0 | 0 | 0 | 0 | 11
O=C1N/C(=N\S(=O)(=O)Cc2ccccc2)S/C1=C/c1cc([N+](=O)[O-])ccc1O | 0 | 0 | 0 | 0 | 0 | 0
O=C(Nc1ccc(Cl)cc1)c1ccc2sc([C@@H]3O[C@H](CO)[C@@H](O)[C@H]3O)nc2c1 | - | 0 | - | 0 | 0 | 11.1
Cc1c(-c2cccs2)[n+](=O)c2c(n1[O-])CCC2 | 0 | 0 | 0 | 0 | 0 | 0
NC1=NC(=Nc2ccc(Cl)cc2)c2ccccc21 | 0 | 0 | 56 | 0 | 0 | 0
N=c1n(CCN2CCCCC2)c2ccccc2n1CC(=O)c1ccc(Cl)c(Cl)c1 | - | 0 | 110.6 | 0 | 0 | 0
CCCCCCC(=O)Nc1nc(C)c(-c2csc(Nc3cc(OC)ccc3OC)n2)s1 | 0 | 0 | 67.5 | 0 | 0 | 0
C=CCn1c(N)cc(=O)nc1SCC(=O)Nc1ccc(C(=O)OCC)cc1 | 5.8 | 0 | 0 | 0 | 0 | 0
CCn1c2ccccc2c2cc(NC(=O)CSc3nnc(-c4ccccc4)n3Cc3ccco3)ccc21 | - | 0 | - | 0 | 0 | 0
Cc1ccc(C(C)C)c(OCC(=O)NNC(=O)Nc2ccccc2)c1 | 0 | 0 | 0 | 0 | 0 | 0
CCC(=O)Nc1ccc(C(=O)CSc2nc3ccccc3cc2CC)cc1 | 0 | 0 | 51 | 0 | 0 | 0
O=[N+]([O-])c1cccc(-c2cnc3ccccc3n2)c1 | 0 | 0 | 0 | 0 | 1.0 | 0
COc1ccc(CCn2c(SCCN3CCCCC3)nc3ccccc3c2=O)cc1OC | 0 | 0 | 0 | 0 | 0 | 0
SMILES | DAX1 inh-1 | hcDAF-12 act | AHR activator | DAX1 inh-2 | ssDAF-12 act | hgDAF12 agonist
Cc1ccc(C(=O)C2=C(O)C(=O)N(c3ncccn3)C2c2ccc(F)cc2)o1 (configuration not stated) | 0 | 0 | 0 | 0 | 0 | 0
COc1ccc(NC(=S)c2ccc3ccccc3n2)cc1 | 0 | - | 0 | - | - | -
COc1ccc(/C=N/OCC(=O)NCc2cccs2)c(OC)c1 | 0 | 0 | 47.7 | 0 | 0 | 0
CSCCNC(=O)c1ccc(OC2CCN(S(=O)(=O)N(C)C)CC2)cc1 | 0 | 0 | 0 | 0 | 0 | 0
COc1ccc(OC)c2c1sc(=NC(=O)c1ccco1)n2C | 0 | 0 | 51.4 | 0 | 0 | 0
COc1cc(C(=O)Nc2ccc(S(=O)(=O)Nc3cc(C)nc(C)n3)cc2)cc(OC)c1OC | 6.4 | 0 | 0 | 0 | 0 | 0
O=C(Nc1cccc(C(F)(F)F)c1)Nc1nnc([C@@H]2C[C@H](O)[C@@H](CO)O2)s1 | - | 0 | - | 0 | 0 | 10.5
